The nature of this experiment: beta-lactam sensitization of Mtb H37Rv, H37Rv (AID 434955).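 Further: growth measured after seven days incubation then overnight dye step; 0% = bacteria only wells and 100% = bacteria with antibiotic.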 As to conditions: M. tuberculosis H37Rv growth with meropenem, percent inhibition, at 25 µM.
Where [1] appears, read: measured here: primary screen without meropenem.

Experimental findings from PubChem BioAssay AID434955 (Southern Research Specialized Biocontainment Screening …, 2010) are described below.

Hit rate of the full screen: of about 330,000 compounds, about 880 (0.27%) were called active. Roughly 1% stayed inconclusive and do not appear here. How the calls were made is not given here. A selection follows.

For `C/C(Cc1ccccc1)=N\NC(=O)CNC(=O)c1ccccc1Cl`, the inhibition (commonly the change of the read-out against control, counted positive when it falls) runs as follows: (stronger effect = higher value) -6.3% (inactive); under setting [1], 2.92%.
The corresponding values for `CCc1cccc(C)c1NC(=O)COC(=O)Cc1ccsc1` are -1.39% (inactive) and 2.58%.
Regarding `O=S(=O)(c1ccc(F)cc1)N1CCN=C1SCc1cccc(F)c1`, the inhibition runs as follows: (stronger effect = higher value) 9.8% (inactive); under setting [1], 11.2%.
For `NC(=O)C1CCN(C(=O)/C(=C/c2ccco2)NC(=O)c2ccccc2)CC1`, the inhibition by setting is: (stronger effect = higher value) -2.14% (inactive); under setting [1], -8.97%.
Turning to `CCCCNCc1ccc(SC)cc1`, the inhibition (stronger effect = higher value) is -3.24% (inactive) and the inhibition under setting [1] was -0.62%.
The corresponding values for `O=C1CC(=O)Nc2cc(S(=O)(=O)N3CCN(c4cccc(C(F)(F)F)c4)CC3)ccc2N1` are -1.42% (inactive) and 4.41%.
As for `Cc1ccc(N2C(=O)CC(NCc3ccc4c(c3)OCO4)C2=O)cc1Cl` (configuration not stated), the inhibition was -7.15% (inactive) (stronger effect = higher value) and 0.64% under setting [1].
On to `COc1cc(NC(=S)N2CCCC(C)C2)cc(OC)c1OC` (configuration not stated), for which the inhibition runs as follows: (stronger effect = higher value) 0.37% (inactive); under setting [1], 3.47%.
As for `CCOc1ccc(NC(=O)C(C)N2C(=O)c3ccccc3C2=O)cc1` (configuration not stated), the inhibition (stronger effect = higher value) is -0.05% (inactive) and the inhibition under setting [1] amounted to 0.73%.
As to `CC(C)NS(=O)(=O)c1ccc(CCC(=O)N2CCOCC2)cc1`, the inhibition is -4.86% (inactive) (stronger effect = higher value) and -6.67% under setting [1].
Take `CC(=O)OCCC(C)C`: the inhibition is -5.13% (inactive) (stronger effect = higher value) and -1% under setting [1].
The corresponding values for `CCOC(=O)c1cn[nH]c1NC(=S)Nc1ccccc1` are -8.22% (inactive) and -3.62%.
`CCCCNC(=O)Cn1nc(C)c(S(=O)(=O)N2CCOCC2)c1C`: the inhibition reads like this: (stronger effect = higher value) -4.34% (inactive); under setting [1], -4.6%.
The corresponding values for `Fc1ccc(N2N=C(c3cccs3)CC2c2ccco2)c(F)c1` (configuration not stated) are 35.4% (inactive) and 9.4%.
On to `Cc1ccc(N(CC(=O)NC2CCCCC2)C(=O)CCCC(=O)Nc2ccccn2)c(C)c1`, for which the inhibition runs as follows: (stronger effect = higher value) -1.33% (inactive); under setting [1], -1.01%.
On to `CCSC1=NCCN1C(=O)c1ccc(S(=O)(=O)N(CC)CC)cc1`, for which the inhibition is 6.44% (inactive) (stronger effect = higher value) and 0.45% under setting [1].
Consider `COc1ccccc1-c1oc2ccccc2c1C#CCCCCO`, for which the inhibition is 10.7% (inactive) (stronger effect = higher value) and 7.25% under setting [1].
In the case of `CC(C)OC(=O)CN1CCN(c2ccc(Cl)cc2)CC1`, the inhibition by setting is: (stronger effect = higher value) -3.97% (inactive); under setting [1], -7.14%.
For `O=C(Nc1cccnc1)c1noc2c1CCCCC2` the same measures were 2.93% (inactive) and -8.89%.
On to `COc1ccc(S(=O)(=O)N2CCCCC2)cc1NC(=O)c1cc([N+](=O)[O-])ccc1N1CCOCC1`, for which the inhibition by setting is: (stronger effect = higher value) -11.2% (inactive); under setting [1], -3.23%.
For `COC(=O)CC(=O)N1CCN(c2ccc(Cl)c(Cl)c2)CC1` the same measures were -8.83% (inactive) and 97.6%.
Turning to `Cc1cccc(NC(=O)C(C)N2C(=O)C3C4CC(C(Br)C4Br)C3C2=O)c1` (configuration not stated), the inhibition reads like this: (stronger effect = higher value) -22.1% (inactive); under setting [1], -16.2%.
Regarding `CC(C)c1ccc(NC(=O)CCN2C(=O)c3ccc([N+](=O)[O-])cc3C2=O)cc1`, the inhibition was -2.88% (inactive) (stronger effect = higher value) and -6.43% under setting [1].
For `Cc1nc(COc2cccc(Cl)c2)sc1C(=O)/C=C/N(C)C` the same measures were -4.65% (inactive) and -0.85%.
For the molecule `C/C(=N/NC(=O)CSc1ccccn1)c1ccc([N+](=O)[O-])cc1`, the inhibition is -3.17% (inactive) (stronger effect = higher value) and 6.64% under setting [1].
The corresponding values for `O=C(NC(=O)c1ccccc1)Nc1ccccc1O` are 0.65% (inactive) and 3%.
For `O=C1[C@@H]2C(c3cccnc3)=NO[C@@H]2C(=O)N1c1ccc(Cl)cc1Cl` the same measures were -5.66% (inactive) and 0.68%.
Regarding `C[C@@H]1C[C@@H]2O[C@H]2/C=C\C=C\C(=O)Cc2c(Cl)c(O)cc(O)c2C(=O)O1`, the inhibition (stronger effect = higher value) is 29.7% (inactive) and the inhibition under setting [1] is 18.4%.
For `CCc1ccc2[nH]c(=O)c(Cc3ccccc3)c(O)c2c1`, the inhibition was -0.83% (inactive) (stronger effect = higher value) and -2.95% under setting [1].
Consider `O=C(C1CCCN1S(=O)(=O)c1ccc(Br)cc1)N1CCOCC1` (configuration not stated), for which the inhibition (stronger effect = higher value) was -1.22% (inactive) and the inhibition under setting [1] was found to be 0.94%.
As for `Cc1c(NC(=O)C(C)OC(=O)c2cc3c4ccccc4n(C)c3s2)c(=O)n(-c2ccccc2)n1C` (configuration not stated), the inhibition was 4.17% (inactive) (stronger effect = higher value) and 3.63% under setting [1].
In the case of `O=C(CSC1CC(=O)N(CCc2ccccc2)C1=O)Nc1ccc(Cl)cc1` (configuration not stated), the inhibition is -1.52% (inactive) (stronger effect = higher value) and -3.81% under setting [1].
On to `CCOc1ccc(C(O)Cn2c(=N)n(CCN3CCCCC3)c3ccccc32)cc1` (configuration not stated), for which the inhibition runs as follows: (stronger effect = higher value) 8.31% (inactive); under setting [1], 3.41%.
As to `O=S(=O)(Nc1ccc(Cl)cn1)c1cnc(Cl)c(Br)c1`, the inhibition runs as follows: (stronger effect = higher value) -1.47% (inactive); under setting [1], -1.06%.
For `Cc1cc(NC(=O)OC(C)C)ccc1-c1ccc(NC(=O)OC(C)C)cc1C` the same measures were 0.85% (inactive) and -5.74%.
The corresponding values for `CCNC(=O)CC1C(=O)N(c2ccc(OC)cc2)C(=O)N1CCOC` (configuration not stated) are 7.04% (inactive) and -0.36%.
Turning to `COC(=O)Cc1ccc(NC(=S)NCc2ccco2)cc1`, the inhibition is -6.59% (inactive) (stronger effect = higher value) and 47.6% under setting [1].
On to `Cc1cccc([C@@H]2[C@@H]3C(=O)N(C)C(=O)[C@@H]3[C@@H]3C(=O)Nc4ccccc4C(=O)N23)c1`, for which the inhibition reads like this: (stronger effect = higher value) -6.47% (inactive); under setting [1], -0.42%.
As for `O=C1c2ccccc2C(=O)N1CCOc1ccc(F)cc1`, the inhibition runs as follows: (stronger effect = higher value) -2.05% (inactive); under setting [1], -1.56%.
The corresponding values for `Cn1cc(CCC(=O)N2CCCC(C(=O)c3ccc(C(C)(C)C)cc3)C2)cn1` (configuration not stated) are 0.49% (inactive) and 4.84%.
For `CCSCc1nc(N)nc(NCCc2ccccc2)n1` the same measures were 0.44% (inactive) and 4.31%.
